Among the data in ChEMBL document CHEMBL1157539, “Thousands of chemical starting points for antimalarial lead identification” (Nature, 2010) are Inhibition values, retold here.

Each structure is given as a SMILES string.

For orientation: Inhibition means the percentage by which the read-out fell short of the control. A higher Inhibition goes with a response far below the control.

The subject of the experiment is HepG2. Description: GSK_TCMDC: Percent inhibition of human HepG2 cell line. Test compounds present at 10uM. The class given is functional.
For `O=C(/C=C/c1ccc(Cl)c(Cl)c1)NCCCCCN1CCC(c2c[nH]c3cc(O)ccc23)CC1`, the Inhibition was determined as 32%.
With `Cl.N=C(N)c1cccc(OCCCOc2cccc(NC(=O)Nc3ccc([N+](=O)[O-])cc3)c2)c1`, the Inhibition was determined as 16%.
For `O=C(Nc1ccccc1N1CCOCC1)c1ncoc1-c1ccccc1C(F)(F)F`, the Inhibition is on record as 0%.
In turn, `CCC(O)(C#Cc1c(C)nc(N)nc1N)CC` showed an Inhibition of 63%.
Consider `O=C(/C=C/c1ccc(Cl)c(Cl)c1)NCCCCCN1CCCC(C(=O)Nc2cccc(Cl)c2)C1` (stereo not given), for which the Inhibition is given as 41%.
For the compound `CN1CCN(c2ccnc3cc4c(cc23)N(Cc2ccccc2)CC4)CC1`, the Inhibition was 0%.
`O=C(O)C(F)(F)F.O=S(=O)(NCCN1CCCC1)c1cccc(-c2ccc(CNCc3ccsc3)cc2)c1` registered an Inhibition of 33%.
Turning to `CCc1ccc(NC(=O)c2ccc(CN3CCCN(Cc4cccs4)CC3)cc2)cc1.O=C(O)C(F)(F)F`, the Inhibition amounted to 57%.
Compound `O=C(NCCCCCN1CCCN(C(=O)Nc2ccc(F)c(C(F)(F)F)c2)CC1)C1CC1c1ccc(Cl)c(Cl)c1` (stereo not given) showed an Inhibition of 61%.
For `Cc1nc(-c2cccc(C(=O)Nc3cnc4ccccc4c3)c2)no1.O=C(O)C(F)(F)F`, the Inhibition was determined as 15%.
On to `Cc1ccc(CNC(=O)c2cnc(N3CCN(c4ccncc4)CC3)c(Cl)c2)cc1.O=C(O)C(F)(F)F`, for which the Inhibition is reported as 27%.
Compound `Cn1cncc1C(=O)Nc1cccc(-c2ccc(-c3nc4ccccc4[nH]3)s2)c1` yielded an Inhibition of 0%.
Consider `N#Cc1nc2ccc(OCCN(Cc3ccccc3C(F)(F)F)c3ccc(C#N)c(C(F)(F)F)c3)cc2s1`, for which the Inhibition was 23%.
`CCNc1cc(C(=O)N[C@@H](Cc2ccccc2)[C@H](O)CNC(C)(C)CSCC(C)C)cc(N2CCCC2=O)c1`: the Inhibition came out at 0%.
The compound `CNc1ccc(CNCc2cccc(-c3ccc(-c4nc5cccc(C)c5[nH]4)s3)c2)cc1.O=C(O)C(F)(F)F` displayed an Inhibition of 23%.
As to `Cc1cccc2nc(-c3cccc(-c4cccc(CN5CCC(CO)CC5)c4)c3)[nH]c12.O=C(O)C(F)(F)F`, the Inhibition worked out at 4%.
Compound `CCC[C@@H]([C@@H](CC1CCCCC1)C(=O)N[C@@H](CCCCNS(C)(=O)=O)C(=O)Nc1nccs1)N(O)C=O` yielded an Inhibition of 0%.
On to `Clc1ccc(-c2nc3cc(-c4ccc5nc(-c6ccc(Cl)cc6)[nH]c5c4)ccc3[nH]2)cc1`, for which the Inhibition was 59%.
`O=C(NC1CCCc2ccccc21)C1CCCN(C(=O)c2ccc(O)c(-c3ccc(Cl)c(Cl)c3)c2)C1` (stereo not given) displayed an Inhibition of 0%.
In turn, `O=C(Nc1cccc(-c2nn3ccccc3c2-c2ccnc(Nc3ccc(-c4cc[nH]n4)cc3)n2)c1)c1c(F)cccc1F` displayed an Inhibition of 68%.
As for `CS(=O)(=O)CCNCc1cc(-c2cc3ncnc(Nc4ccc(OCc5cccc(F)c5)c(Cl)c4)c3s2)cs1`, the Inhibition was 8%.
`OC(CNCc1ccccc1OCc1ccccc1)c1cccc(Cl)c1` (stereo not given) showed an Inhibition of 0%.
As for `COc1ccc(-c2cnc3ccc(NCc4ccc(S(N)(=O)=O)cc4)nn23)cc1`, the Inhibition was found to be 19%.
Compound `CN(C)c1ccc(CN2CCC(CNC(=O)c3cc(-c4cccc(C(F)(F)F)c4)cs3)C2)cc1.O=C(O)C(F)(F)F` (stereo not given) yielded an Inhibition of 39%.
As for `CN1CCCN(Cc2ccc(-c3ccc(NC(=O)c4cccc(Cl)c4)cc3)cc2)CC1.O=C(O)C(F)(F)F`, the Inhibition was found to be 55%.
On to `Cc1noc(C)c1-c1cccc(CNCc2ccc(-c3cccc(-c4nc5cc(C(F)(F)F)ccc5[nH]4)c3)cc2)c1.O=C(O)C(F)(F)F`, for which the Inhibition was 37%.
For `COc1cc(C=NNc2cc(C)nc3c(OC)cccc23)cc(OC)c1OC`, the Inhibition was 2%.
For `COc1ccc(CCNCCCCCCNCCc2ccccc2Cl)cc1OC.Cl`, the Inhibition was 13%.
Take `N#Cc1ccc(N/C(=N\c2cccc(Cl)c2Cl)NC2Cc3ccccc3C2)c(O)c1`: the Inhibition is reported as 15%.
For the compound `COc1cc(NC(=O)N2CCOC(CCN3CCC(c4ccccc4)CC3)(c3ccc(Cl)c(Cl)c3)C2)cc(OC)c1` (stereo not given), the Inhibition turned out to be 12%.
The same measure for `CCC(C)c1ccc(NC(=O)Nc2ccnc3ccccc23)cc1.Cl` (stereo not given): 27%; for `N=C(N)c1ccc(NCc2cccc(C(=O)O)c2)cc1.O=C(O)C(F)(F)F`: 7%.
On to `Fc1ccc2[nH]c(-c3cccc(-c4cccc(CNCC5CCCO5)c4)c3)nc2c1.O=C(O)C(F)(F)F` (stereo not given), for which the Inhibition stood at 40%.
The same measure for `CN(C)c1cc(C(=O)N[C@@H](Cc2ccccc2)[C@H](O)CNC2CCCCC2)cc2[nH]ccc12.O=CO`: 10%; for `O=C(/C=C/c1ccc(Cl)cc1)NCCCCCN1CCC(C(=O)Nc2ccc(Cl)c(Cl)c2)CC1`: 47%.
The compound `CCc1c(C)c2ccc3c(c2oc1=O)CN(CCc1ccc(F)cc1)CO3` came in with an Inhibition of 0%.
For `O=C(Nc1ccc2oc(-c3ccc(Br)cc3)nc2c1)c1ccc([N+](=O)[O-])o1` the value was 9%; for `CS(=O)(=O)Nc1ccc(-c2ccc3ccnc(N)c3c2)cc1.O=C(O)C(F)(F)F`, 31%.
`COc1cccc2c(NCCNc3ccnc4c(OC)cccc34)ccnc12.Cl` had an Inhibition of 11%.
For `COc1ccccc1CCNc1nc(C)cc(NCCC(=O)NCCOc2ccccc2)n1.O=C(O)C(F)(F)F`, the Inhibition was 11%.
